Active and inactive are the calls of the source. How the source made its calls: active means hit-call score of the fitted dose curve at least 0.9, where 1 is the maximum; inactive means score below 0.9.
assay: IUF_NPC2c_oligodendrocyte_migration_120hr: Leibniz Research Institute for Environmental Medicine (IUF) 120-hour Neural Progenitor Cell Migration Assay for Oligodendrocyte Migration (NPC2c) (AID 2284297);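 further: O4-positive oligodendrocyte migration distance divided by radial glia migration distance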
In short: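 Human fetal neural progenitor spheres (0.3 mm) are plated on poly-D-lysine/laminin in N2 differentiation medium and exposed for 120 h, with half-medium renewal at day 3. Oligodendrocyte (O4+) migration distance comes from ICC imaging, normalised to radial glia migration.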

| Structure (SMILES) | outcome |
| --- | --- |
| CCNC(=O)NC(=O)C(C#N)=NOC | inactive |
| CS(=O)(=O)c1ccc(C(=O)C2C(=O)CCCC2=O)c([N+](=O)[O-])c1 | inactive |
| CC1(C)C(C=C(Cl)Cl)C1C(=O)OC(C#N)c1cccc(Oc2ccccc2)c1 (centres undefined) | inactive |
| COC(=O)N(C(=O)N1CO[C@@]2(C(=O)OC)Cc3cc(Cl)ccc3C2=N1)c1ccc(OC(F)(F)F)cc1 | inactive |
| O=C(Nc1ccccc1-c1ccc(Cl)cc1)c1cccnc1Cl | inactive |
| N#CN=C1SCCN1Cc1ccc(Cl)nc1 | inactive |
| COP(=S)(OC)SCn1nnc2ccccc2c1=O | inactive |
| C=C(C)CN(CC)c1c([N+](=O)[O-])cc(C(F)(F)F)cc1[N+](=O)[O-] | inactive |
| CS(=O)(=O)c1cc(C(F)(F)F)ccc1C(=O)c1cnoc1C1CC1 | inactive |
| CO/N=C(/C1=NOCCO1)c1ccccc1Oc1ncnc(Oc2ccccc2Cl)c1F | inactive |
| CCOP(=O)(OCC)Oc1nc(Cl)c(Cl)cc1Cl | inactive |
| CNC(=O)Oc1cccc2ccccc12 | inactive |
| CCSC(=O)N1CCCCCC1 | inactive |
| CC(C)(C)C(=O)C(Oc1ccc(Cl)cc1)n1cncn1 (centres undefined) | inactive |
| CN/C(=N\[N+](=O)[O-])NCc1cnc(Cl)s1 | inactive |
| Cc1c(COC(=O)[C@@H]2[C@H](/C=C(\Cl)C(F)(F)F)C2(C)C)cccc1-c1ccccc1 | inactive |

assay: IUF_NPC2a_radial_glia_migration_120hr: Leibniz Research Institute for Environmental Medicine (IUF) 120-hour Neural Progenitor Cell Migration Assay for Radial Glia Migration (NPC2a) (AID 2284298)
In short: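 Human fetal-cortex neural progenitor spheres (0.3 mm) plated on poly-D-lysine/laminin in N2 differentiation medium, exposed 120 h at 37C with half-medium renewal at day 3. Radial glia migration distance (um) measured from Hoechst-stained nuclei images; DMSO baseline.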

| Structure (SMILES) | outcome | AC50 |
| --- | --- | --- |
| CCNC(=O)NC(=O)C(C#N)=NOC | inactive | – |
| CS(=O)(=O)c1ccc(C(=O)C2C(=O)CCCC2=O)c([N+](=O)[O-])c1 | inactive | – |
| CC1(C)C(C=C(Cl)Cl)C1C(=O)OC(C#N)c1cccc(Oc2ccccc2)c1 (centres undefined) | inactive | – |
| COC(=O)N(C(=O)N1CO[C@@]2(C(=O)OC)Cc3cc(Cl)ccc3C2=N1)c1ccc(OC(F)(F)F)cc1 | inactive | – |
| O=C(Nc1ccccc1-c1ccc(Cl)cc1)c1cccnc1Cl | inactive | – |
| N#CN=C1SCCN1Cc1ccc(Cl)nc1 | inactive | – |
| COP(=S)(OC)SCn1nnc2ccccc2c1=O | – | 13.7 µM (active) |
| C=C(C)CN(CC)c1c([N+](=O)[O-])cc(C(F)(F)F)cc1[N+](=O)[O-] | inactive | – |
| CS(=O)(=O)c1cc(C(F)(F)F)ccc1C(=O)c1cnoc1C1CC1 | inactive | – |
| CO/N=C(/C1=NOCCO1)c1ccccc1Oc1ncnc(Oc2ccccc2Cl)c1F | inactive | – |
| CCOP(=O)(OCC)Oc1nc(Cl)c(Cl)cc1Cl | inactive | – |
| CNC(=O)Oc1cccc2ccccc12 | inactive | – |
| CCSC(=O)N1CCCCCC1 | inactive | – |
| CC(C)(C)C(=O)C(Oc1ccc(Cl)cc1)n1cncn1 (centres undefined) | inactive | – |
| CN/C(=N\[N+](=O)[O-])NCc1cnc(Cl)s1 | inactive | – |
| Cc1c(COC(=O)[C@@H]2[C@H](/C=C(\Cl)C(F)(F)F)C2(C)C)cccc1-c1ccccc1 | inactive | – |

assay: IUF_NPC2a_radial_glia_migration_72hr: Leibniz Research Institute for Environmental Medicine (IUF) 72-hour Neural Progenitor Cell Migration Assay for Radial Glia Migration (NPC2a) (AID 2284299)
In short: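 Human fetal cortex (GW 16-19) neural progenitor spheres, 0.3 mm, plated on poly-D-lysine/laminin in N2 differentiation medium with compound from day 0. Radial glia migration distance (um, sphere core edge to migration edge) measured manually in four directions on 72 h brightfield images; well mean used.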

| Structure (SMILES) | outcome | AC50 |
| --- | --- | --- |
| CCNC(=O)NC(=O)C(C#N)=NOC | inactive | – |
| CS(=O)(=O)c1ccc(C(=O)C2C(=O)CCCC2=O)c([N+](=O)[O-])c1 | inactive | – |
| CC1(C)C(C=C(Cl)Cl)C1C(=O)OC(C#N)c1cccc(Oc2ccccc2)c1 (centres undefined) | inactive | – |
| COC(=O)N(C(=O)N1CO[C@@]2(C(=O)OC)Cc3cc(Cl)ccc3C2=N1)c1ccc(OC(F)(F)F)cc1 | inactive | – |
| O=C(Nc1ccccc1-c1ccc(Cl)cc1)c1cccnc1Cl | inactive | – |
| N#CN=C1SCCN1Cc1ccc(Cl)nc1 | inactive | – |
| COP(=S)(OC)SCn1nnc2ccccc2c1=O | inactive | – |
| C=C(C)CN(CC)c1c([N+](=O)[O-])cc(C(F)(F)F)cc1[N+](=O)[O-] | inactive | – |
| CS(=O)(=O)c1cc(C(F)(F)F)ccc1C(=O)c1cnoc1C1CC1 | inactive | – |
| CO/N=C(/C1=NOCCO1)c1ccccc1Oc1ncnc(Oc2ccccc2Cl)c1F | inactive | – |
| CCOP(=O)(OCC)Oc1nc(Cl)c(Cl)cc1Cl | inactive | – |
| CNC(=O)Oc1cccc2ccccc12 | inactive | – |
| CCSC(=O)N1CCCCCC1 | – | 8.49 µM (active) |
| CC(C)(C)C(=O)C(Oc1ccc(Cl)cc1)n1cncn1 (centres undefined) | inactive | – |
| CN/C(=N\[N+](=O)[O-])NCc1cnc(Cl)s1 | inactive | – |
| Cc1c(COC(=O)[C@@H]2[C@H](/C=C(\Cl)C(F)(F)F)C2(C)C)cccc1-c1ccccc1 | inactive | – |

assay: IUF_NPC2b_neuronal_migration_120hr: Leibniz Research Institute for Environmental Medicine (IUF) 120-hour Neural Progenitor Cell Migration Assay for Neuron Migration (NPC2b) (AID 2284300)
In short: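 0.3 mm hNPC spheres on poly-D-lysine/laminin in N2 differentiation medium exposed 120 h, half-medium refresh day 3; 7 concentrations, DMSO max 0.1%. Neuron (TUBB3) distance from sphere core by ICC imaging, normalised to radial glia migration.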

| Structure (SMILES) | outcome |
| --- | --- |
| CCNC(=O)NC(=O)C(C#N)=NOC | inactive |
| CS(=O)(=O)c1ccc(C(=O)C2C(=O)CCCC2=O)c([N+](=O)[O-])c1 | inactive |
| CC1(C)C(C=C(Cl)Cl)C1C(=O)OC(C#N)c1cccc(Oc2ccccc2)c1 (centres undefined) | inactive |
| COC(=O)N(C(=O)N1CO[C@@]2(C(=O)OC)Cc3cc(Cl)ccc3C2=N1)c1ccc(OC(F)(F)F)cc1 | inactive |
| O=C(Nc1ccccc1-c1ccc(Cl)cc1)c1cccnc1Cl | inactive |
| N#CN=C1SCCN1Cc1ccc(Cl)nc1 | inactive |
| COP(=S)(OC)SCn1nnc2ccccc2c1=O | inactive |
| C=C(C)CN(CC)c1c([N+](=O)[O-])cc(C(F)(F)F)cc1[N+](=O)[O-] | inactive |
| CS(=O)(=O)c1cc(C(F)(F)F)ccc1C(=O)c1cnoc1C1CC1 | inactive |
| CO/N=C(/C1=NOCCO1)c1ccccc1Oc1ncnc(Oc2ccccc2Cl)c1F | inactive |
| CCOP(=O)(OCC)Oc1nc(Cl)c(Cl)cc1Cl | inactive |
| CNC(=O)Oc1cccc2ccccc12 | inactive |
| CCSC(=O)N1CCCCCC1 | inactive |
| CC(C)(C)C(=O)C(Oc1ccc(Cl)cc1)n1cncn1 (centres undefined) | inactive |
| CN/C(=N\[N+](=O)[O-])NCc1cnc(Cl)s1 | inactive |
| Cc1c(COC(=O)[C@@H]2[C@H](/C=C(\Cl)C(F)(F)F)C2(C)C)cccc1-c1ccccc1 | inactive |

Reference: PubChem BioAssay (EPA / NIEHS)
